{"source": "PubChem BioAssay (NCATS)", "note": "Results filed as inconclusive are left out. Where a call stands in place of a potency, no number is given. Activity calls are given as the source filed them. The call rests on the fitted dose curve; in most records, active means well fitted inhibition curve with a large enough effect; inconclusive means small, poorly fitted or top-dose-only effect; inactive means flat fitted curve, though single readings scatter."}
{"tested_on": "MCC-26", "assay": "qHTS assay to identify novel small-molecules to repurpose for Merkel cell carcinoma treatment (AID 1296009); further: nearly all actives have a fitted effect of over 60% in size; further: potency means the concentration at half of the fitted maximal effect", "conditions": "MCC and control cell lines, CellTiter-Glo viability, 72 h; series mostly up to 46 µM", "description": "MCC is a rare and aggressive neuroendocrine skin cancer with limited treatment options. Approximately 80% of MCCs have the Merkel cell polyomavirus (MCPyV) DNA integrated into the host genome (virus-positive: VP-MCC) and viral oncogenes drive oncogenesis. The remaining MCCs are virus-negative (VN-MCC) and are caused by UV mutagenesis. To identify novel treatments for VP-MCC and/or VN-MCC we screened three VP-MCC cell lines (WAGA, MKL-1, MKL-2), three VN-MCC cell lines (MCC-13, MCC-26, UISO), and four immortalized, non-transformed control cell lines (HaCaT, HEK293T, CRL7250, NIH-3T3) against ~2,400 compounds in the NCGC Pharmaceutical Collection (NPC) and ~1,900 compounds in the Mechanism Interrogation PlatE (MiPE). Using cell viability as a readout (CellTiter-Glo assay) we found both overlapping and distinct drugs that can be repurposed for the treatment of VP-MCC and VN-MCC.\nA high-throughput screen was conducted in 1536-well white flat bottom plates (Corning) on a Kalypsys robotic system. Cell lines WAGA, MKL-1, MKL-2, MCC-13, MCC-26, UISO, HaCaT, HEK293T, CRL7250, and NIH-3T3 were screened against 2 small molecule annotated drug libraries NPC and MIPE in dose response (8 and 11 pt. respectively) measuring cell viability after 72 hours of incubation. […] A 1,536 pintool (Kalypsys) was used to transfer 23 nL of compound in DMSO to the 1,536-well assay plates. After 72 hr incubation at 37 degree celsius, 2.5 uL of CellTiter-Glo (Promega) was dispensed into each well using a BiorapTR. Plates were incubated at room temperature for 10 min, transferred to a ViewLux (PerkinElmer) and the luminescence was recorded using an exposure time of 2 seconds. Relative luminescence units (RLUs) were normalized to in-plate controls (no cells as a positive (cytotoxicity) control, DMSO as negative control) and the normalized data was processed using NCATS in-house software."}
{"compound": "COc1cc(NC(C)CCCN)c2ncccc2c1", "note": "(stereo not given)", "Potency": "inactive"}
{"compound": "CC(=O)SCC(CC(=O)c1ccc(C)cc1)C(=O)O", "note": "(stereo not given)", "Potency": "inactive"}
{"compound": "CCCC(=O)OC[C@@H](OC(=O)CCC)[C@@H](OC(=O)CCC)[C@H](Cn1c2nc(=O)[nH]c(=O)c-2nc2cc(C)c(C)cc21)OC(=O)CCC", "Potency": "inactive"}
{"compound": "CCCCCCOc1ccccc1C(N)=O", "Potency": "inactive"}
{"compound": "CCCOC(=O)c1ccc(O)cc1", "Potency": "inactive"}
{"compound": "CCCCCCCCCCCCOCCO", "Potency": "inactive"}
{"compound": "c1ccc2sc(SSc3nc4ccccc4s3)nc2c1", "Potency": "inactive"}
{"compound": "c1ccc(CCNc2nc(-c3ccccc3)cs2)cc1", "Potency": "inactive"}
{"compound": "CN(C)[C@@H]1C(=O)C(C(=O)NCN2CCCC2)=C(O)[C@@]2(O)C(=O)C3=C(O)c4c(O)cccc4[C@@](C)(O)C3C[C@@H]12", "note": "(stereo not given in full)", "Potency": "inactive"}
{"compound": "CC(N)C(=O)OC(C)(C)Cc1ccc(Cl)cc1", "note": "(stereo not given)", "Potency": "inactive"}
{"compound": "O=C(O)c1ccccc1Nc1cccc(C(F)(F)F)c1", "Potency": "inactive"}
{"compound": "COC(=O)c1nc(Cl)c(Cl)nc1N", "Potency": "8.41 µM (active)"}
{"compound": "O=c1cc(-c2ccccc2)oc2ccccc12", "Potency": "inactive"}
{"compound": "CCCCC1C(=O)N(c2ccccc2)N(c2ccc(O)cc2)C1=O", "note": "(stereo not given)", "Potency": "inactive"}
{"compound": "[O-][n+]1ccccc1SSc1cccc[n+]1[O-]", "Potency": "0.146 µM (active)"}
{"compound": "O=C(CCN1CCN(CCO)CC1)N1c2ccccc2Sc2ccc(C(F)(F)F)cc21", "Potency": "inactive"}
{"compound": "Nc1ccc([N+](=O)[O-])cc1O", "Potency": "inactive"}
{"compound": "CCC1C(=O)OCC1Cc1cncn1C", "note": "(stereo not given)", "Potency": "inactive"}
{"compound": "CC1(C)S[C@@H]2[C@H](NC(=O)[C@H](N)c3ccccc3)C(=O)N2[C@H]1C(=O)O", "Potency": "inactive"}
{"compound": "Cc1[nH]cnc1CN1CCc2c(c3ccccc3n2C)C1=O", "Potency": "inactive"}
{"compound": "Nc1c(CC(=O)O)cccc1C(=O)c1ccc(Br)cc1", "Potency": "inactive"}
{"compound": "CN1CC(=O)N/C1=N/C(=O)Nc1cccc(Cl)c1", "Potency": "inactive"}
{"compound": "Cc1ccc(C(=O)c2ccc(CC(=O)O)n2C)cc1", "Potency": "inactive"}
{"compound": "CCCCCCCC/C=C/C(=O)O", "Potency": "inactive"}
{"compound": "COc1cccc2c1C(=O)c1c(O)c3c(c(O)c1C2=O)C[C@@](O)(C(=O)CO)C[C@@H]3O[C@H]1C[C@H](N)[C@H](O[C@@H]2CCCCO2)[C@H](C)O1", "Potency": "7.5 µM (active)"}
{"compound": "Nc1cc(-c2ccncc2)c[nH]c1=O", "Potency": "inactive"}
{"compound": "N=C(N)N", "Potency": "inactive"}
{"compound": "NCCO", "Potency": "inactive"}
{"compound": "Cc1c(N)c(=O)n(-c2ccccc2)n1C", "Potency": "inactive"}
{"compound": "O=C(O)/C=C\\C(=O)O", "Potency": "inactive"}
{"compound": "Nc1ccc(O)c([N+](=O)[O-])c1", "Potency": "inactive"}
{"compound": "c1ccc2sc(SN3CCOCC3)nc2c1", "Potency": "inactive"}
{"compound": "O=Cc1ccc(O)c(O)c1O", "Potency": "inactive"}
{"compound": "C[N+]1(C)[C@@H]2CC(OC(=O)[C@H](CO)c3ccccc3)C[C@H]1[C@@H]1O[C@@H]12", "note": "(stereo not given in full)", "Potency": "inactive"}
{"compound": "Cc1cc(O)c2ccccc2c1O", "Potency": "inactive"}
{"compound": "Nc1ccc(O)c(C(=O)O)c1", "Potency": "inactive"}
{"compound": "CCCCCCCCCCCCCCCC(=O)OC(C)C", "Potency": "inactive"}
{"compound": "O=c1[nH]c2ccccc2n1CCCN1CCN(C(c2ccccc2)c2ccccc2)CC1", "Potency": "inactive"}
{"compound": "Clc1ccccc1-c1nc(-c2ccncc2)no1", "Potency": "inactive"}
{"compound": "O=C1CN(/N=C/c2ccc([N+](=O)[O-])o2)C(=O)N1", "Potency": "inactive"}
